Reference: PubChem BioAssay AID1159580 (chemical genetic matrix, 2015)
The campaign covered roughly 5,500 compounds. About 2,000 (36%) were called active. Another 18% or so got no clear call; they are omitted. Rule as the data show it: active = normalized growth mostly below about 0.91 (no sharp cut-off); inconclusive = no clear call, values can overlap the other calls; inactive = mostly above about 0.92. The list shows a part of the results.

Assay: chemical genetic growth profiling, strain panel (AID 1159580);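 also: tested at 20 µM; growth read once vehicle control cultures reached saturation at 30 °C; 1 = growth at the plate median or of vehicle wells; lower values mean less growth of the strain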
Conditions: growth OD

Measured: normalized growth

CCC(C(=O)O)c1ccccc1 (configuration not stated)
inactive: S. cerevisiae deletion strains, locus YJR075W, strain HOC1, hits give low values 1 | S. cerevisiae deletion strains, locus YKL009W, strain mrt4, hits give low values 1.01 | S. cerevisiae deletion strains, locus YKL068W, hits give low values 0.976 | S. cerevisiae deletion strains, locus YKL085W, strain MDH1 (second series), hits give low values 0.981 | S. cerevisiae deletion strains, locus YKL085W, strain MDH1, hits give low values 0.981 | S. cerevisiae deletion strains, locus YKL160W, strain elf1, hits give low values 0.996 | S. cerevisiae deletion strains, locus YKL190W, strain CNB1, hits give low values 1.01 | S. cerevisiae deletion strains, locus YKR001C, strain vps1, hits give low values 0.987 | S. cerevisiae deletion strains, locus YKR026C, strain gcn3, hits give low values 0.99 | S. cerevisiae deletion strains, locus YKR091W, strain srl3, hits give low values 0.99 | S. cerevisiae deletion strains, locus YLL001W, strain dnm1, hits give low values 0.986 | S. cerevisiae deletion strains, locus YLL026W, hits give low values 0.977 | S. cerevisiae deletion strains, locus YLL041C, strain sdh2, hits give low values 1 | S. cerevisiae deletion strains, locus YLR027C, strain aat2, hits give low values 1 | S. cerevisiae deletion strains, locus YLR039C, strain RIC1, hits give low values 0.958 | S. cerevisiae deletion strains, locus YLR058C, strain SHM2, hits give low values 1 | S. cerevisiae deletion strains, locus YLR102C, strain apc9, hits give low values 0.995 | S. cerevisiae deletion strains, locus YLR113W, strain HOG1, hits give low values 0.912 | S. cerevisiae deletion strains, locus YLR221C, strain rsa3, hits give low values 0.992 | S. cerevisiae deletion strains, locus YLR258W, strain gsy2, hits give low values 1 | S. cerevisiae deletion strains, locus YLR262C, strain YPT6 (second series), hits give low values 1.01 | S. cerevisiae deletion strains, locus YLR262C, strain YPT6, hits give low values 0.966 | S. cerevisiae deletion strains, locus YLR268W, strain sec22, hits give low values 1.01 | S. cerevisiae deletion strains, locus YLR320W, strain mms22, hits give low values 0.989 | S. cerevisiae deletion strains, locus YLR330W, strain CHS5, hits give low values 1 | S. cerevisiae deletion strains, locus YLR342W, strain FKS1 (second series), hits give low values 0.994 | S. cerevisiae deletion strains, locus YLR342W, strain FKS1, hits give low values 0.998 | S. cerevisiae deletion strains, locus YLR357W, strain rsc2, hits give low values 0.951 | S. cerevisiae deletion strains, locus YLR370C, strain arc18, hits give low values 0.977 | S. cerevisiae deletion strains, locus YLR371W, strain rom2, hits give low values 1.01 | S. cerevisiae deletion strains, locus YLR384C, strain iki3, hits give low values 0.97 | S. cerevisiae deletion strains, locus YLR418C, strain cdc73, hits give low values 1.03 | S. cerevisiae deletion strains, locus YML016C, strain PPZ1, hits give low values 1 | S. cerevisiae deletion strains, locus YML032C, strain rad52, hits give low values 0.997 | S. cerevisiae deletion strains, locus YML120C, strain ndi1, hits give low values 0.979 | S. cerevisiae deletion strains, locus YML124C, strain tub3, hits give low values 1 | S. cerevisiae deletion strains, locus YMR058W, strain fet3, hits give low values 0.986 | S. cerevisiae deletion strains, locus YMR078C, strain ctf18, hits give low values 0.996 | S. cerevisiae deletion strains, locus YMR125W, strain sto1, hits give low values 0.977 | S. cerevisiae deletion strains, locus YMR129W, hits give low values 0.992 | S. cerevisiae deletion strains, locus YMR205C, strain PFK2, hits give low values 0.996 | S. cerevisiae deletion strains, locus YMR223W, strain ubp8, hits give low values 1 | S. cerevisiae deletion strains, locus YMR231W, strain pep5, hits give low values 0.992 | S. cerevisiae deletion strains, locus YMR263W, strain SAP30, hits give low values 1.01 | S. cerevisiae deletion strains, locus YMR307W, strain GAS1, hits give low values 1.07 | S. cerevisiae deletion strains, locus YNL067W, strain RPL9B, hits give low values 1.03 | S. cerevisiae deletion strains, locus YNL071W, strain lat1, hits give low values 0.989 | S. cerevisiae deletion strains, locus YNL128W, strain TEP1, hits give low values 1.02 | S. cerevisiae deletion strains, locus YNL153C, strain GIM3, hits give low values 1 | S. cerevisiae deletion strains, locus YNL183C, strain NPR1, hits give low values 0.905 | S. cerevisiae deletion strains, locus YNL209W, strain ssb2, hits give low values 0.989 | S. cerevisiae deletion strains, locus YNL233W, strain BNI4, hits give low values 0.999 | S. cerevisiae deletion strains, locus YNL248C, strain rpa49, hits give low values 0.984 | S. cerevisiae deletion strains, locus YNL250W, strain rad50, hits give low values 0.975 | S. cerevisiae deletion strains, locus YNL271C, strain bni1, hits give low values 0.988 | S. cerevisiae deletion strains, locus YNL298W, strain CLA4, hits give low values 0.989 | S. cerevisiae deletion strains, locus YNL307C, strain MCK1, hits give low values 0.999 | S. cerevisiae deletion strains, locus YNL322C, strain KRE1 (second series), hits give low values 0.972 | S. cerevisiae deletion strains, locus YNL322C, strain KRE1, hits give low values 1 | S. cerevisiae deletion strains, locus YNR049C, strain mso1, hits give low values 1.01 | S. cerevisiae deletion strains, locus YNR052C, strain pop2, hits give low values 0.99 | S. cerevisiae deletion strains, locus YOL006C, strain TOP1, hits give low values 1.03 | S. cerevisiae deletion strains, locus YOL012C, strain htz1 2.17 | S. cerevisiae deletion strains, locus YOL147C, strain pex11, hits give low values 0.998 | S. cerevisiae deletion strains, locus YOR001W, strain rrp6, hits give low values 0.974 | S. cerevisiae deletion strains, locus YOR061W, strain CKA2, hits give low values 1 | S. cerevisiae deletion strains, locus YOR069W, strain VPS5, hits give low values 1 | S. cerevisiae deletion strains, locus YOR070C, strain gyp1, hits give low values 0.976 | S. cerevisiae deletion strains, locus YOR080W, strain dia2, hits give low values 0.984 | S. cerevisiae deletion strains, locus YOR083W, strain WHI5, hits give low values 0.994 | S. cerevisiae deletion strains, locus YOR106W, strain vam3, hits give low values 0.989 | S. cerevisiae deletion strains, locus YOR136W, strain idh2, hits give low values 1.01 | S. cerevisiae deletion strains, locus YOR144C, strain elg1, hits give low values 0.999 | S. cerevisiae deletion strains, locus YOR184W, strain ser1, hits give low values 0.992 | S. cerevisiae deletion strains, locus YOR231W, strain MKK1, hits give low values 0.951 | S. cerevisiae deletion strains, locus YOR265W, strain rbl2, hits give low values 1 | S. cerevisiae deletion strains, locus YOR270C, strain vph1, hits give low values 1.02 | S. cerevisiae deletion strains, locus YOR290C, strain snf2, hits give low values 0.976 | S. cerevisiae deletion strains, locus YOR316C, strain cot1, hits give low values 1 | S. cerevisiae deletion strains, locus YPL051W, strain arl3, hits give low values 0.964 | S. cerevisiae deletion strains, locus YPL055C, strain LGE1, hits give low values 1.03 | S. cerevisiae deletion strains, locus YPL078C, strain atp4, hits give low values 0.974 | S. cerevisiae deletion strains, locus YPL106C, strain sse1, hits give low values 0.97 | S. cerevisiae deletion strains, locus YPL240C, strain hsp82, hits give low values 0.988 | S. cerevisiae deletion strains, locus YPL241C, strain CIN2, hits give low values 1.01 | S. cerevisiae deletion strains, locus YPL256C, strain CLN2, hits give low values 0.907 | S. cerevisiae deletion strains, locus YPR119W, strain clb2, hits give low values 0.994 | S. cerevisiae deletion strains, locus YPR141C, strain kar3, hits give low values 0.976 | S. cerevisiae deletion strains, locus YPR163C, strain tif3, hits give low values 1 | S. cerevisiae deletion strains, locus YPR167C, strain met16, hits give low values 0.999 | S. cerevisiae deletion strains, strain wtn01, hits give low values 0.999 | S. cerevisiae strains, strain wild type, hits give low values 1
